Source: PubChem BioAssay
This is a sample that favours compounds with a hit; in the whole collection about 1.7% have one here.
HTR5A ag ctr = HTR5A agonists in luminescence cell assay, primary screen, counter-screen for OPRM1-OPRD1 heterodimer agonist project, full-deck HTS; 5-hydroxytryptamine receptor 5A (Homo sapiens), P47898; cell-based; activation, % at 9.3 µM; 340,000 compounds, 0.61% hits; in the data active = activation mostly above about 9.5%, no sharp cut-off; inactive = mostly below about 7.6%
V-ATPase pH = regulators of yeast V-ATPase proton pumping, primary screen, pHLuorin cytosolic pH fluorescence. 350,000 compounds, 0.37% hits. S. cerevisiae. response, % at 10 µM. AID 504577, 2011; in the data active = response mostly above about 7.3%, no sharp cut-off; inactive = mostly below about 5.4%; also: actives read high
MOR-DOR ag = agonists of OPRM1-OPRD1 heterodimerization, primary screen, cell-based, luminescence; 340,000 compounds, 0.3% hits; cells; AID 504326, 2011; activation, % at 9.3 µM; in the data active = activation above about 18%
Target sequence (P35372 whole entry, looked up): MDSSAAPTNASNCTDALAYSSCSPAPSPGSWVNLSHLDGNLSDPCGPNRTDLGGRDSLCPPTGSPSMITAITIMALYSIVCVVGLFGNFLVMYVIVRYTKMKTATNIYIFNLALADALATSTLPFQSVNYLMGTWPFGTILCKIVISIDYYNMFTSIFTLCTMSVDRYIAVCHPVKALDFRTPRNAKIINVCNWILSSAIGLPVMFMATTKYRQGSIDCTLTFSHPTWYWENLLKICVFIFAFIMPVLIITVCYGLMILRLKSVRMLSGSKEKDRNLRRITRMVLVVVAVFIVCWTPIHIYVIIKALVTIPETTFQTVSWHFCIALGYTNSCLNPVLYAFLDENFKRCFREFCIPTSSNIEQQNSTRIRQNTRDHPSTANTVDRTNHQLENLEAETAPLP
Target sequence (P41143 whole entry, looked up): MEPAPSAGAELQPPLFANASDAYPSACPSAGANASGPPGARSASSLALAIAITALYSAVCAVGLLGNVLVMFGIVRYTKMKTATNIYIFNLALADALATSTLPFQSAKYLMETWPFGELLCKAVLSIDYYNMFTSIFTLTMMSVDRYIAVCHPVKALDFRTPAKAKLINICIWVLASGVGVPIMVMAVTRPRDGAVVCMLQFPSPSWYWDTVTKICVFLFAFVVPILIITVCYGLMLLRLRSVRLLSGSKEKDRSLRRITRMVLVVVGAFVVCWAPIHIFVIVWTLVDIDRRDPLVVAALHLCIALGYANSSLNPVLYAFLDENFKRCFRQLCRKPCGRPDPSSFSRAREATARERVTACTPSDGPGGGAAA
MIN6 prolif-1 = inducers of MIN6 beta-cell proliferation, primary screen, ATP luminescence, uHTS | 330,000 compounds, 0.29% hits | proliferation, % at 10 µM | MIN6 cells proliferation, ATPlite luminescence, 48 h; cells starved in 0.2% serum; 100% = growth in 10% serum;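 active = compounds whose signal lies at least 3.5 SD above the mean of all wells on their plate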
HTR5A inv ctr = HTR5A inverse agonists in luminescence cell assay, primary screen, counter-screen for OPRM1-OPRD1 heterodimer inverse agonist project, full-deck HTS; 5-hydroxytryptamine receptor 5A (Homo sapiens), P47898; HTR5A cell line, inverse agonism; inhibition, % at 9.3 µM; 340,000 compounds, 0.083% hits; AID 504634, 2011; in the data active = inhibition mostly above about 23%, no sharp cut-off; inactive = mostly below about 18%
MOR-DOR inv ag = inverse agonists of MOR-DOR heterodimerization, primary screen, cell-based, luminescence; inhibition, % at 9.3 µM; AID 504357, 2011; cell-based MOR-DOR heterodimer luminescence, inverse agonism; 340,000 compounds, 0.21% hits; in the data active = inhibition above about 22%, passing the limit was not always enough
MIN6 prolif-2 = inducers of beta-cell proliferation in MIN6, confirmation, MIN6 cells, mouse; shares compounds with MIN6 prolif-1; ATPlite luminescence, 48 h; cells kept in 0.2% serum; scaled between 0.2% and 10% serum; proliferation increase, % at 50 µM; 920 tested, under 10 active;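 active = proliferation increase above 40% at any of the four tested concentrations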
A number is an active result; n = inactive; x = no result shown.

SMILES | HTR5A ag ctr | V-ATPase pH | MOR-DOR ag | MIN6 prolif-1 | HTR5A inv ctr | MOR-DOR inv ag | MIN6 prolif-2
COc1ccc(CCNC(=O)CCN2C(=O)c3cccc4cccc(c34)C2=O)cc1OC | n | n | n | 7.9 | n | n | n
CC(Sc1nncs1)C(=O)Nc1ccc2c(c1)OCO2 (stereo not drawn) | n | n | n | n | n | n | x
CC1=NCC(C)c2c1[nH]c1ccccc21 (stereo not drawn) | n | n | n | 7.0 | n | n | n
Fc1ccc(OCc2nn[nH]n2)c(F)c1 | n | n | n | 7.1 | n | n | n
Cn1c(=O)[nH]c(=O)c2c1nc(N1CCNCC1)n2Cc1ccccc1 | n | n | n | n | n | n | x
CCN1CCCC1CNC(=O)c1csc2c1CCCC2 (stereo not drawn) | n | n | n | 6.4 | n | n | n
COc1ccc(S(=O)(=O)NCC2CCC(C(=O)NCC(OC)OC)CC2)cc1 (stereo not drawn) | n | n | n | n | n | n | x
CCN(CC(=O)Nc1c(F)cccc1F)C(=O)Cn1[nH]c(=O)c2ccccc2c1=O | n | n | n | 11.3 | n | n | n
NC(=O)NCC(c1ccccc1)C1CCCCC1 (stereo not drawn) | n | n | n | n | n | n | x
O=C(Nc1cccnc1)C1CC(c2ccc(Cl)c(Cl)c2)=NO1 (stereo not drawn) | n | n | n | n | n | n | x
C=CCn1c(N2CCN(c3ccc(OC)cc3)CC2)nc2c1c(=O)n(C)c(=O)n2C | n | n | n | 8.3 | n | n | n
N#CCCN(Cc1ccccc1)C(=O)c1cccs1 | n | n | n | n | n | n | x
CN(C)S(=O)(=O)c1ccc(/C(O)=C2/C(=O)C(=O)N(Cc3cccnc3)C2c2ccncc2)cc1 (stereo not drawn) | n | n | n | n | n | n | x
Cc1nnsc1C(=O)NC(=O)Nc1ccc(F)c(Cl)c1 | n | n | n | 5.9 | n | n | n
CN(C)/C=N/c1c(C#N)cnn1-c1ncnc2sc(-c3ccccc3)cc12 | n | n | n | 12 | n | n | n
Cc1cccc(OCC(=O)NC2CCCCCC2)c1C | n | n | n | n | n | n | x
O=C1CCCCCCC1Sc1ccccc1[N+](=O)[O-] (stereo not drawn) | n | n | n | 6.2 | n | n | n
CC(=O)NC(c1ccc(C)cc1)c1cc(Cl)c2cccnc2c1O (stereo not drawn) | n | n | n | n | n | n | x
COc1ccc(OCc2nnc(SCC(=O)Nc3ccccc3F)o2)cc1 | n | n | n | n | n | n | x
Cc1ccc(NC(=S)NCC2CCN(C(C)c3ccccc3)C2)cc1 (stereo not drawn) | n | n | n | n | n | n | x
Cc1ccccc1OCC(=O)NC1CCCCCCC1 | n | n | n | 6.0 | n | n | n
CC(C)CNC(=O)COC(=O)c1ccccc1SCC(=O)NCC(C)C | n | n | n | 7.8 | n | n | n
Cc1cc(C(=O)CSc2cccc[n+]2[O-])c(C)n1-c1ccc(OC(F)F)cc1 | n | n | n | n | n | n | x
Cc1cc(C)n2c(Br)c(CSc3nc4ccccc4s3)nc2n1 | n | n | n | n | n | n | x
N#C/C(=C\c1ccc(O)c(O)c1)C(=O)c1ccc(O)c(O)c1 | n | n | n | n | n | n | x
SMILES | HTR5A ag ctr | V-ATPase pH | MOR-DOR ag | MIN6 prolif-1 | HTR5A inv ctr | MOR-DOR inv ag | MIN6 prolif-2
O=C(NCc1ccccc1)c1nnc(CS(=O)(=O)c2ccccc2)o1 | n | n | n | n | n | n | x
O=C(c1cccc(Cl)c1)N1CCN(c2ccc(N3CCOCC3)nn2)CC1 | n | n | n | 14 | n | n | n
CCN(CC)C(=O)CSc1nc2ccccc2c(=O)[nH]1 | n | n | n | n | n | n | x
CC(C)(C)S(=O)N1Cc2cc(CO)cc(CCO)c2[C@H]1CCO (stereo partly drawn) | n | n | n | x | n | n | x
COc1cc(-n2c(=O)c3ccccc3n(Cc3cc(=O)n4ccccc4n3)c2=O)cc(OC)c1OC | n | n | n | n | n | n | x
O=C(CN1C(=O)S/C(=C/c2cccs2)C1=O)N1CCOCC1 | n | n | n | n | n | n | x
O=C(NNC(=O)C1CC(c2cccnc2)=NO1)Nc1cccc(F)c1 (stereo not drawn) | n | n | n | 5.6 | n | n | n
Cc1ccc(C)c(S(=O)(=O)N2CCN(C(=O)[C@@H]3CCCN3C(=O)c3cccs3)CC2)c1 | n | n | n | n | n | n | x
Cn1c(N)c(C(=O)COC(=O)COc2cc(Cl)c(Cl)cc2Cl)c(=O)n(C)c1=O | n | n | n | n | n | n | x
Cc1ccc(SCCC(=O)N2CCOCC2)cc1 | n | n | n | 5.1 | n | n | n
CCc1nc2sc(C#N)c(N)c2c2c1CCCC2 | n | n | n | 6.3 | n | n | n
CN(Cc1cccs1)C(=O)COc1cccc2c1OC(C)(C)C2 | n | n | n | 9.9 | n | n | n
O=C(N/N=C/c1cc2c(cc1Cl)OCO2)c1cccc(Br)c1 | n | n | n | 11 | n | n | n
Cc1nnc2ccc(-c3ccc(NC(=O)c4ccc(Cl)nc4)cc3)nn12 | x | x | x | 8.5 | x | x | n
Cc1nc(N)c(C#N)c(-c2cccnc2)c1C | n | n | n | 9.6 | n | n | n
CCCn1c(=O)n(N)c2ccccc21 | n | n | n | n | n | n | x
O=S(=O)(Nc1ccc(-n2cnnn2)cc1)c1cccc(F)c1 | n | n | n | n | n | n | x
CCOc1ccc(-c2nc(-c3cccnc3)no2)cc1OCC | n | n | n | 9.7 | n | n | n
Cc1cc(C(=O)Nc2ccc3[nH]ccc3c2)no1 | n | n | n | n | n | n | x
CCN(CC)S(=O)(=O)c1cccc(-c2nnc(SCC(=O)c3cc(C)n(C)c3C)o2)c1 | n | n | n | 12 | n | n | n
CCCCCC(=O)C(=O)c1ccc(O)cc1O | n | n | n | n | n | n | x
O=C(CN(CCc1ccccc1)S(=O)(=O)c1ccc(Br)cc1)N/N=C/c1ccccc1C(=O)O | n | n | n | n | n | n | x
CCOc1cc(-c2nc(-c3cc(OC)c(OC)c(OC)c3)no2)cc(OCC)c1OCC | x | x | x | 6.5 | x | x | n
O=C(NCc1ccc2c(c1)OCO2)c1ccc2snnc2c1 | n | n | n | 8.2 | n | n | n
CCOC(=O)C1(CCCc2ccccc2)CCN(C(=O)CCc2cnn(C)c2)CC1 | n | n | n | n | n | n | x
O=C(Cc1cccs1)N1CCN(S(=O)(=O)c2ccccc2)CC1 | n | n | n | 7.2 | n | n | n
COc1ccc(N2C(=NC(=O)C3CCCCC3)SC3CS(=O)(=O)CC32)cc1OC (stereo not drawn) | n | n | n | n | n | n | x
